Results reported in PubChem BioAssay (NCATS).
Several values for one entry are separate records, joined by “and”; a condition that tells them apart may be missing. Equal entries are not always repeated. Results filed as inconclusive are left out. Activity calls are given as the source filed them. Unless noted, the call rests on the fitted dose curve; in most records, active means well fitted curve in the direction sought with a large enough effect; inconclusive means small, poorly fitted or top-dose-only effect, or another doubt; inactive means no such curve, though single readings can be large; an effect the other way counts as inactive or inconclusive.

Tests used:
[1] = Cell Viability - HepG2 (AID 433; calls by dose curve;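 further: potency means the concentration at half of the fitted maximal effect; cells exposed to compound for 40 hours; potency for ATP loss meaning cytotoxicity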); conditions: qHTS
Method in brief: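 Cytotoxicity read as ATP loss (CellTiter-Glo luminescence) after 40 hr compound exposure of HepG2, 1500 cells/well, 37 °C. AC50 by Hill equation; 0% set by DMSO, 100% inhibition by 100 uM tamoxifen.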

[2] = Cell Viability - Renal Proximal Tubule (AID 545); conditions: renal proximal tubule cells viability; series mostly up to 91.7 µM;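 further: cells exposed to compound for 40 hours; 0% = DMSO only and -100% = 100 µM tamoxifen; nearly all actives have a fitted effect of over 40% in size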
Method in brief: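 Viability taken as intracellular ATP (CellTiter-Glo luminescence) after 40 hr, 37 °C compound treatment of primary proximal tubule cells from rat kidney, 1000 cells/well; Hill-equation fits of qHTS concentration-response data gave AC50.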

[3] = Cellular Toxicity (caspase-3) HUV-EC-C (AID 656); conditions: HUV-EC-C cells, caspase-3 activation (apoptosis), vehicle = 0, 100 µM tamoxifen = 100%; series mostly up to 92.2 µM;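 further: 0% = DMSO basal and 100% = 100 µM tamoxifen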
Method in brief: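 Luminescent Caspase-Glo 3/7 readout after 16 h, 37 °C compound exposure of HUV-EC-C endothelial cells, 1000 per well, complete medium. AC50 derived by Hill fitting, with DMSO as baseline and 100 uM tamoxifen as full activation.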

[4] = Cellular Toxicity (caspase-3) SHSY5Y (AID 657); conditions: SH-SY5Y caspase-3 activation, DMSO zero, 10 µM staurosporine = 100%; series mostly up to 91.7 µM
Method in brief: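 Luminescent Caspase-Glo 3/7 read-out, 1 hr room temperature, follows 16 hours of compound treatment of SH-SY5Y cells at 37 °C. Normalization: DMSO basal, 10 uM staurosporine as 100%; AC50 values from Hill-equation concentration-response fits.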

[5] = Cellular Toxicity (caspase-3) MRC-5 (AID 659); conditions: MRC-5 cells, luminescence, normalized: DMSO 0%, 10 µM staurosporine 100%; series mostly up to 91.7 µM
Method in brief: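 Luminescence from caspase-cleaved aminoluciferin substrate (Caspase-Glo 3/7, 1 hr RT) reports caspase 3/7 activity in MRC-5 lung fibroblasts after 16 hr compound exposure. Normalized to DMSO basal and 10 uM staurosporine as 100%; AC50 from Hill fits.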

[6] = target: Cytochrome P450 3A4 (Homo sapiens) (UniProt P08684); assay: qHTS Assay for Inhibitors and Substrates of Cytochrome P450 3A4 (AID 884); conditions: recombinant CYP3A4, Luciferin-PPXE luminescence; series mostly up to 57.1 µM; further: on the % scale 0 is the no-effect control and ±100 the full control effect; nearly all actives have a fitted effect of over 50% in size
Sequence of Cytochrome P450 3A4 (Homo sapiens) (P08684 whole entry, looked up): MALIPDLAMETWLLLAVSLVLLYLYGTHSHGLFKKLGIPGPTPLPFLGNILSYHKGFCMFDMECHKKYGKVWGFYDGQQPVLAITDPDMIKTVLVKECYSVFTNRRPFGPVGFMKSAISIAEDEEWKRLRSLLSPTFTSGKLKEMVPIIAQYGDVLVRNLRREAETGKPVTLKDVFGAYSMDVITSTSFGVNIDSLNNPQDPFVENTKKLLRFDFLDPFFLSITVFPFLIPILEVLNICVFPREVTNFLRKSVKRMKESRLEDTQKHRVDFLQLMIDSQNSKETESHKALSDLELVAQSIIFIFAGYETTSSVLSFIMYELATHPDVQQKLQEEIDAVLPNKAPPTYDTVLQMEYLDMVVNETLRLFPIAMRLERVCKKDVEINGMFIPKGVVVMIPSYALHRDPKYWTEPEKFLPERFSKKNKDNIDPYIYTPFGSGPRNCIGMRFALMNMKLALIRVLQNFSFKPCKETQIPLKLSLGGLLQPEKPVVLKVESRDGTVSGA
Method in brief: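 20 nM human CYP3A4 with 25 uM Luciferin-PPXE (at KM) in 200 mM KPO4, preincubated 10 min with compound; NADPH regeneration started a 60 min RT reaction. Luciferin detected by luminescence, normalized to 57 uM ketoconazole as full inhibition.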

[7] = MultiTox-Fluor Cytotoxicity Assay - LYMP1-002 - Live Cells (AID 955); conditions: LYMP1-002 lymphoblastoid live-cell protease fluorescence viability; series mostly up to 46.1 µM; further: on the % scale 0 is the no-effect control and ±100 the full control effect
Method in brief: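 Human lymphoblastoid LYMP1-002 cells, 2500/well, treated 16 h at 37 C in complete medium. Live-cell protease activity via GF-AFC fluorescence (Ex/Em 405/510) after 60 min reagent incubation; AC50 from Hill fits.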

[8] = Cell Viability - LYMP1-003 - Assay at 24 hr (AID 963); conditions: LYMP1-003 lymphoblastoid cell viability; series mostly up to 92.2 µM;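 further: plate controls were DMSO only for no effect and tetraoctylammonium bromide positive control for full effect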
Method in brief: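 Human lymphoblastoid LYMP1-003 cells, 2500/well, treated 24 h at 37 C in complete medium. Viability read as intracellular ATP by CellTiter-Glo luminescence after 30 min at room temperature; AC50 from Hill-equation fits of qHTS concentration-response.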

[9] = Cell Viability - LYMP2-004 (AID 966); conditions: LYMP2-004 lymphoblastoid cell viability, qHTS; series mostly up to 92.2 µM;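 further: plate controls were DMSO only for no effect and tetraoctylammonium bromide control for full effect; nearly all actives have a fitted effect of over 65% in size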
Method in brief: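 Lymphoblastoid LYMP2-004 cells, 2500 per well, were preincubated for 5 hr and then treated with compound for 24 h at 37 C in complete medium. Viability was read as cellular ATP by CellTiter-Glo luminescence, and AC50 values were taken from Hill fits to concentration-response data.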

[10] = Cell Viability - LYMP2-009 (AID 968); conditions: LYMP2-009 lymphoblastoid cell viability; series mostly up to 92.2 µM; further: nearly all actives have a fitted effect of over 55% in size; further: potency means the concentration at half of the fitted maximal effect
[11] = Cell Viability - LYMP2-017 (AID 972); conditions: LYMP2-017 lymphoblastoid cell viability; series mostly up to 92.2 µM; further: nearly all actives have a fitted effect of over 55% in size; further: potency means the concentration at half of the fitted maximal effect
Method in brief: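 LYMP2-017 human lymphoblastoid cells (2500/well) settled 5 hr at 37 C, then exposed to compound 24 hr at 37 C in complete medium. Viability taken as intracellular ATP by CellTiter-Glo luminescence after 30 min at RT; AC50 from Hill fits.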

[12] = Cell Viability - LYMP2-025 (AID 976); conditions: LYMP2-025 lymphoblastoid cell viability; series mostly up to 92.2 µM;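 further: plate controls were DMSO only for no effect and tetraoctylammonium bromide control for full effect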
Method in brief: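 Human lymphoblastoid LYMP2-025 cells, 2500/well, exposed 24 h at 37 C in complete medium in 1536-well qHTS. Viability as cellular ATP by CellTiter-Glo luminescence; AC50 from Hill fits of concentration-response data.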

[13] = Cell Viability - LYMP2-012 (AID 982); conditions: LYMP2-012 lymphoblastoid cell viability qHTS; series mostly up to 92.2 µM;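 further: cellular ATP by luciferase luminescence where a drop means cytotoxicity; cells exposed to compound for one day before reading; nearly all actives have a fitted effect of over 55% in size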; further: potency means the concentration at half of the fitted maximal effect
[14] = Cell Viability - LYMP2-016 (AID 984); conditions: LYMP2-016 lymphoblastoid cell viability, qHTS; series mostly up to 92.2 µM; further: nearly all actives have a fitted effect of over 55% in size; further: potency means the concentration at half of the fitted maximal effect
Method in brief: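 Cytotoxicity was scored by luminescent ATP content (CellTiter-Glo) after 24 h compound exposure at 37 C of a human lymphoblastoid line at 2500 cells/well. Concentration-response data were fitted to the Hill equation for AC50.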

[15] = Cell Viability - LYMP1-002 - Assay at 40 hr (AID 994); conditions: LYMP1-002 lymphoblastoid cell viability; series mostly up to 92.2 µM;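 further: 0% = DMSO only and full inhibition = 92 µM tetraoctylammonium bromide; nearly all actives have a fitted effect of over 60% in size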
Method in brief: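 LYMP1-002 human lymphoblastoid cells (2500/well, complete medium) were treated with compounds for 40 hr at 37 C. Intracellular ATP was measured by CellTiter-Glo luminescence, and AC50 values came from Hill-equation fits of concentration-response data; tetraoctylammonium bromide was the positive control.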

[16] = qHTS Assay for Identification of Small Molecule Inducers of Hypoxia Response (AID 2120; active means well fitted curve in the direction sought with a large enough effect in the signal ratio, with a control signal flat, not every such curve was filed as active; the % refers to the signal ratio; further: 0% is about no effect); conditions: hypoxia response reporter cells, beta-lactamase ratio readout; series mostly up to 104 µM
Method in brief: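 HRE-bla ME-180 cells in Opti-MEM with 0.5% dialyzed FBS, pre-plated 4-5 h, then compound titration for 17 h at 37 degrees Celsius. CCF4 loaded 2.5 h at room temperature; 460/530 nm ratio gave %Activity and AC50 for induction.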

[17] = qHTS assay for small molecule antagonists of retinoid X receptor alpha signaling (AID 588546); conditions: HEK293T RXRa-UAS-bla, beta-lactamase ratio, antagonist mode; measured here: W530 green channel, cytotoxicity proxy;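 further: cells stimulated with 9-cis-retinoic acid as agonist; on the % scale 0 is the no-effect control and ±100 the full control effect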
Method in brief: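 Beta-lactamase reporter inhibition, read as CCF4 fluorescence ratio (ex 405, em 460/530 nm) after 2 h at RT. HEK293T UAS-bla cells, 2500/well, were stimulated with 9-cis-RA at 500 or 100 nM final alongside test compound for 18 h at 37 C.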

[18] = qHTS assay for environmental chemicals that activate the Aryl hydrocarbon Receptor (AhR) signaling pathway (AID 651777); conditions: 1A2-DRE human hepatoma cells, luciferase, 24 h; activation: stronger effect = higher value; further: nearly all actives have a fitted effect of over 15% in size; further: potency means the concentration at half of the fitted maximal effect; on activation: % of control where 0% means no effect
Method in brief: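 Quantitative HTS in stably transfected human liver-derived cells whose luciferase gene sits downstream of the CYP1A2 promoter and dioxin response element. After 24 hr exposure at 37 C, One-Glo luminescence was measured.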

[19] = target: Peroxisome proliferator-activated receptor alpha (Homo sapiens) (UniProt Q07869); assay: qHTS assay for small molecule agonists of the peroxisome proliferator-activated receptor alpha (PPARalpha) signaling pathway (AID 651778); conditions: PathHunter PPARalpha complementation, chemiluminescence, 6 h; stronger effect = higher value; further: % of control where 0% means no effect
Sequence of Peroxisome proliferator-activated receptor alpha (Homo sapiens) (Q07869 whole entry, looked up): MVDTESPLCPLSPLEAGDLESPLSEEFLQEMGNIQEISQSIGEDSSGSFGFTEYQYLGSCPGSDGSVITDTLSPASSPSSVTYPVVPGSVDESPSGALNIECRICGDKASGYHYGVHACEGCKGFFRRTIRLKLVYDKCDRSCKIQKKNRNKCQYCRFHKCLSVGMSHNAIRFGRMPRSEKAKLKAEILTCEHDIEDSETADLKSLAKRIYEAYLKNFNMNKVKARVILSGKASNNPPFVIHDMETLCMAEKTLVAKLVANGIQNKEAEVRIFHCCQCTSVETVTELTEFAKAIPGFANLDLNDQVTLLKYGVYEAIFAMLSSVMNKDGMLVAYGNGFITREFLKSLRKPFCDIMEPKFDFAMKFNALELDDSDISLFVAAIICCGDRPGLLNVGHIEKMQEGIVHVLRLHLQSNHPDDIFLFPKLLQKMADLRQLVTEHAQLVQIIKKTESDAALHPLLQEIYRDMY
Method in brief: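 Cells plated at 2,000/well and held overnight at 37 C, 5% CO2, then compound added by pin tool for 6 hr; after PathHunter detection reagent and 60 min at room temperature, chemiluminescence from enzyme complementation was read.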

[20] = qHTS assay for small molecule agonists of the antioxidant response element (ARE) signaling pathway measured by Nrf2-dependant transcriptional activity - cell viability counter screen (AID 720653; active means well fitted curve in the direction sought with a large enough effect in the repeat runs; an effect the other way counts as inactive or inconclusive; further: on the % scale 0 is the no-effect control and ±100 the full control effect); conditions: ARE-bla HepG2 viability, CellTiter-Glo ATP luminescence, 16 h; stronger effect = lower value
Method in brief: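 ARE-bla HepG2 cells (2,000/well) rested 5 hrs at 37C/5% CO2, then exposed to compounds in DMSO for 16 hrs. Viability was read in the same wells as intracellular ATP by luminescence, 30 min at room temperature after reagent addition.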

C[N+](=O)[O-]
-7.25%: max response [17]
inactive: Potency [1] > 92 µM | outcome [2] | outcome [3] | outcome [4] | outcome [5] | Potency [6] | outcome [7] | outcome [8] | Potency [9] | Potency [10] | Potency [11] | Potency [12] | Potency [13] | Potency [14] | Potency [15] | Potency [16] | activation [18] 0.25% | max response [19] -2.13% | max response [20] -1.82%

O=[N+]([O-])c1ccccc1CCl
inactive: Potency [1] > 92 µM | outcome [2] | outcome [3] | outcome [4] | outcome [5] | Potency [6] | outcome [7] | outcome [8] | Potency [9] | Potency [12] | Potency [13] | Potency [14] | Potency [15] | Potency [16] | activation [18] -0.0678% | max response [19] -1.86% | max response [20] -9.56%
9.99%: max response [17]

ClCc1ccccn1
inactive: Potency [1] > 92 µM | outcome [2] | outcome [3] | outcome [4] | outcome [5] | Potency [6] | outcome [7] | outcome [8] | Potency [9] | Potency [10] | Potency [11] | Potency [12] | Potency [13] | Potency [14] | Potency [15] | Potency [16] | activation [18] -0.85% and 1.26% | max response [19] -1.73% and -0.41% | max response [20] -0.496% and -9.53%
3.04% and -6.39%: max response [17]

CN(C)c1ccc(N)cc1
-13%: max response [17]
active: Potency [10] 50.1 µM | Potency [11] 50.1 µM | Potency [13] 50.1 µM | Potency [14] 79.4 µM | Potency [18] 44.7 µM
inactive: Potency [1] > 92 µM | outcome [3] | outcome [4] | outcome [5] | Potency [16] | max response [19] 11.3% | max response [20] -16.3%

Nc1cc(Cl)ccc1Cl
inactive: Potency [1] > 92 µM | outcome [2] | outcome [3] | outcome [4] | outcome [5] | Potency [6] | outcome [7] | outcome [8] | Potency [9] | Potency [10] | Potency [11] | Potency [12] | Potency [13] | Potency [14] | Potency [15] | Potency [16] | max response [19] -1.24% | max response [20] 5.24%
1.78%: max response [17]

ClC(Br)Br
inactive: Potency [1] > 92 µM | outcome [2] | outcome [3] | outcome [4] | outcome [5] | Potency [6] | outcome [7] | outcome [8] | Potency [9] | Potency [10] | Potency [11] | Potency [12] | Potency [13] | Potency [14] | Potency [15] | Potency [16] | activation [18] 0.329% | max response [19] -8.35% | max response [20] 0.446%
-8.78%: max response [17]
